# In the library only some 10% were active in any assay of this set; here they are far more common.
# RORgamma inh – qHTS for inhibitors of ROR gamma transcriptional activity; Nuclear receptor ROR-gamma (Mus musculus), P51450; Drosophila S2 Gal4-RORgamma UAS-luciferase reporter, 20 h; Potency, µM (doses to about 53.6 µM), actives largely listed as inhibitors; hit rate 5.4% among 310,000; further: nearly all actives have a fitted effect of over 60% in size
# Target sequence (P51450 whole entry, looked up, the tested form may be a part): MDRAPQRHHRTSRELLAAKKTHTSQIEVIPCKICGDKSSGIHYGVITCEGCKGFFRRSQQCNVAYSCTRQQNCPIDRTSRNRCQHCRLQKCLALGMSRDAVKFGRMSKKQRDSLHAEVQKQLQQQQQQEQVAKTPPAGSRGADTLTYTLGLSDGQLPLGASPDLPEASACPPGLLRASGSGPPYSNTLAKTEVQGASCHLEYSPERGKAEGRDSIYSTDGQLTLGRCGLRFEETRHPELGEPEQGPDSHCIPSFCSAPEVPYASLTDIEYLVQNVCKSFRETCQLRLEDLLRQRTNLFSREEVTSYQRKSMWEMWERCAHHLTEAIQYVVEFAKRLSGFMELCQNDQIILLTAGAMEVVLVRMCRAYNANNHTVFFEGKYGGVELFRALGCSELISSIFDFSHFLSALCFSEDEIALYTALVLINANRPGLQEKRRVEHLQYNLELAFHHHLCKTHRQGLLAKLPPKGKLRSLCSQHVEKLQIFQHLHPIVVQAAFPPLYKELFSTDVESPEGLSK
#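 Luminescence from a UAS-regulated Photinus luciferase reporter in stably transfected Drosophila Schneider cells is measured; decreased signal marks ROR gamma inhibition. Fusion expression is induced by 700 uM copper sulfate for 20 hr.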
# MCF10A rereplic – A quantitative high throughput screen for small molecules that induce DNA re-replication in MCF 10a normal breast cells; hit rate 2.9% among 350,000; Potency, µM (highest dose often 46.1 µM), most hits filed as activators; MCF 10A DNA re-replication, Hoechst nuclear intensity, 48 h; further: nearly all actives have a fitted effect of over 50% in size
# SW480 rereplic – A quantitative high throughput screen for small molecules that induce DNA re-replication in SW480 colon adenocarcinoma cells | hit rate 1.8% among 340,000 | Potency, µM (series often up to 46.1 µM), actives largely listed as activators | SW480 DNA re-replication, Hoechst DNA content imaging, 48 h; further: nearly all actives have a fitted effect of over 55% in size
#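 DNA re-replication was detected as more nuclei of elevated Hoechst intensity after 48 hr exposure to compound (23 nL pinned per well of 250 cells).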
# KB-V1 MDR tox – qHTS assay for MDR1-selective chemotherapeutics: Primary screen using the drug-selected MDR subline cells KB-V1; KB-V1 MDR cells viability, CellTiter-Glo, 72 h; Potency, µM (titrated, usually from 46.1 µM), most hits filed as cytotoxic; hit rate 3.4% among 400,000; AID 1347076, 2019; further: nearly all actives have a fitted effect of over 60% in size
#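 Following 72 h at 37 degrees C with compound, KB-V1 cell viability was read by CellTiter-Glo luminescence, medium being phenol-red-free DMEM plus 10% FBS; concentration-response parameters came from normalized, curve-fitted qHTS data.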
# KB-3-1 tox – qHTS assay for MDR1-selective chemotherapeutics: Primary screen using the parental adenocarcinoma cell KB-3-1; KB-3-1 viability, CellTiter-Glo ATP luminescence, 72 h; Potency, µM (top dose mostly 46.1 µM), usual class: cytotoxic; hit rate 1.4% among 400,000; AID 1347075, 2019; further: nearly all actives have a fitted effect of over 60% in size
#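 Luminescent ATP read-out (CellTiter-Glo) measures survival of drug-naive KB-3-1 cells after 72 h compound exposure at 37 °C. Titration series was screened from lowest to highest concentration, with DMSO vehicle plates as background controls.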
# VP16 counter – VP16 counterscreen qHTS for inhibitors of ROR gamma transcriptional activity; Drosophila S2 Gal4-VP16 UAS-luciferase, luminescence, 20 h; Potency, µM (series often up to 53.6 µM), actives largely listed as inhibitors; hit rate 3.5% among 310,000;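 further: Gal4-VP16 expression switched on by copper sulfate through the metallothionein promoter; nearly all actives have a fitted effect of over 50% in size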
# Hits are given with their value; n = inactive; u = inconclusive; x = not tested or not shown; ! = a repeat was not active; [ ] = remark or other dose. The call rests on the fitted dose curve; in most records, active means well fitted curve in the direction sought with a large enough effect; inconclusive means small, poorly fitted or top-dose-only effect, or another doubt; inactive means no such curve, though single readings can be large; an effect the other way counts as inactive or inconclusive.
SMILES,RORgamma inh,MCF10A rereplic,SW480 rereplic,KB-V1 MDR tox,KB-3-1 tox,VP16 counter
Cc1c(C(=O)N2CCN(C/C=C/c3ccccc3)CC2)oc2c(F)cccc12,x,n,n,16.4µM,n,x
O=C(NCCC1=CCCCC1)c1coc(=O)c(Br)c1,n,12µM,9.2µM,u,u,n
COc1ccccc1NC(=O)c1ccc(COc2ccccc2OC)o1,n,n,n,n,n,n
CSCC[C@H](NC(=O)OC(C)(C)C)C(=O)N/N=C/c1cccc2cccnc12,7.1µM,n,u,n,n,16µM
Cc1ccc(C(=O)N/C(=C\c2ccc(-c3ccc(Br)cc3)o2)C(=O)NCCCN(C)C)cc1,u,u,7.3µM,u,5.8µM,u
Cc1ccc2c(c1)N(C(=O)c1ccco1)C(C)(C)c1ssc(=S)c1-2,n,n,n,9.2µM,n,n
COc1ccc(N(C)C(=O)CCC(=O)Nc2ccc3nc(N4CCOCC4)cc(C)c3c2)c(OC)c1,u,u,n,16µM,u,n
COCCNC(=O)C1(C)CCCN(Cc2csc3ccccc23)C1 (stereo not drawn),x,x,x,n,n,x
O=C(CSC(=S)N1CCOCC1)Nc1nc(-c2ccccc2)c(-c2ccccc2)o1,11.2µM,n,n,n,n,u
COc1ccc(S(=O)(=O)N(C(=O)c2ccncc2)c2ccc3oc4c(c3c2)CCCC4)cc1,n,3.26µM,u,u,u,n
COC(=O)c1ccc(CSc2nc3sc(C(=O)O)c(C)c3c(=O)[nH]2)cc1,n,n,n,n,n,n
CC(=O)Nc1cc(N=Cc2ccc(O)cc2O)c(Cl)cc1Cl,n,20.6µM,u,n,n,n
Cc1cc(NNC(=O)Nc2cccc(Cl)c2)nc2c1c(C)nn2C,u,x,x,x,x,11µM
Cc1ccc(/C=N/NC(=O)c2cc(-c3ccncc3)nc3ccccc23)o1,x,u,u,n,5.8µM,x
CCCn1cc(S(=O)(=O)c2ccc(C)c(C)c2)c(=O)c2cc(F)c(N3CCC(C)CC3)cc21,x,x,x,n,n,x
CC1(C)Cc2nc3sc4c(=O)n(Cc5ccccc5)cnc4c3cc2CS1,u,u,n,8.2µM,n,n
c1ccc(CSc2ccc3nnc(-c4cccnc4)n3n2)cc1,n,n,n,18µM,n,n
CCC(=O)N1CCN(c2ccc(NC(=O)COc3ccc(C)cc3C)cc2)CC1,n,n,n,n,n,n
COc1ccccc1CNC(=O)c1cc(C2CC2)nc2c1cnn2C(C)C,x,u,n,2.91µM,n,x
COc1cc(/C=N\NC(=O)c2cccc(Cl)c2)ccc1Oc1ccc([N+](=O)[O-])cn1,n,u,21µM,u,n,n
COc1ccc(C(=O)N[C@H](C(=O)NC2CCCCC2)C(C)C)cc1,x,n,n,n,n,x
CCOC(=O)CSc1cc(-c2ccccc2)nc2ncnn12,n,2.3µM,n,n,n,11µM
COc1ccc(-n2c(-c3ccc(Br)cc3)nc(=S)c3c2CCCC3)cc1,7.9µM,n,n,u,u,10µM
Clc1ccc(N=c2ssnc2Cl)cc1,u,u,u,20.6µM,20.6µM,11.2µM
CCOc1ccccc1NC(=O)c1ccc2c(c1)CCN2S(C)(=O)=O,x,x,x,n,n,x
SMILES,RORgamma inh,MCF10A rereplic,SW480 rereplic,KB-V1 MDR tox,KB-3-1 tox,VP16 counter
CC1(C)C(O)CC[C@]2(C)C1CC[C@@]1(C)C2C(=O)C=C2[C@@H]3C[C@@](C)(C(=O)O)CC[C@@]3(C)CCC21C (stereo partly drawn),n,x,x,x,x,n
COc1cc(N(C)C)ccc1/C=C1\C=Cc2ccccc21,x,x,x,n,n,x
Cn1c(=O)[nH]c(=O)c2c1nc(N1CCCCC1)n2CCCSc1nnnn1-c1ccccc1,u,n,n,9.2µM,n,n
Cc1ccc(C2C(C(=O)c3cc4ccccc4o3)=C(O)C(=O)N2CCN2CCOCC2)cc1 (stereo not drawn),n,21µM,n,n,n,n
COc1ccc(NC(=O)c2cc(C3CCCCN3C(=O)CCCc3ccccc3)on2)c(C)c1 (stereo not drawn),x,x,x,n,n,x
Cc1ccccc1NC(=S)NCc1cccn1C,u,n,n,n,n,u
CC1CCN(C(=O)c2ccc(NC(=O)c3ccccc3)cc2)CC1,n,n,n,n,n,n
CCNC(=O)C1(C)CCCN(C(=O)c2ccc3c(c2)C(C)(C)CCC3(C)C)C1 (stereo not drawn),x,x,x,n,n,x
CCCCC(=NCCc1c(C)[nH]c2ccc(OC)cc12)C1=C(O)CC(c2ccccc2)CC1=O (stereo not drawn),n,2.59µM,7.31µM,5.8µM,3.66µM,n
Cn1c(=O)c2c(nc(NCCNC(=O)c3ccco3)n2Cc2ccccc2)n(C)c1=O,n,25.9µM,n,n,n,u
O=C(/C=C/Nc1ccccc1)c1ccccc1,n,u,n,n,n,n
CCC(C)NC(=O)c1sc2nc3n(c(=O)c2c1C)CCC3 (stereo not drawn),x,x,x,n,n,x
COc1ccc(N=C2SCC(=O)N2CCc2ccc(OC)c(OC)c2)cc1,n,n,n,n,u,n
CC(=O)Nc1ccc2nc(NC(=O)COc3ccccc3C)sc2c1,n,n,n,n,u,n[10 µM]
Cc1cccc(N2CCN(C(=O)c3ccncc3)CC2)c1C,n,u,12µM,5.8µM,10µM,n
CCCn1c(O)c(/C=C2\C=NN=C2c2ccccc2)sc1=S,n,9.2µM,n,u,n,n
CCOc1ccccc1C(=O)N/N=C/c1c[nH]c2ccccc12,16µM,n,n,n,n,u
CNC(=O)[C@H](C)[C@H]1C[C@]1(C)[C@H](NC(=O)OCc1ccccc1)c1ccccc1,n,x,x,x,x,n
N/C(=N\c1nnc(-c2ccncc2)s1)Nc1ccc(Cl)c(Cl)c1,x,x,x,n,n,x
Cc1ccc2c(c1)[nH]c1c(N3CCN(Cc4ccccc4)CC3)ncnc12,u,u,u,u,u,3.16µM
C=CCOc1ccc(CN(C)C(=O)CNC(=O)c2ccc(-c3ccccc3)cc2)cc1,n,n,u,2.3µM,4.6µM,n
CCC(C)(C)n1nnnc1C(c1ccc(C)cc1)N1CCCC1 (stereo not drawn),n,u,23.1µM,u,n,n
COc1ccc(NC(=O)c2nc[nH]c2C(=O)N(C)Cc2ccccc2)cc1,7.08µM,n,n[9.22 µM],n,n,u
CCC(=O)NNC(=S)NC(=O)c1ccc(C)cc1,3.16µM,n,n,u,u,17.8µM
CC(=O)Nc1ccc(S(=O)(=O)NNC(=O)C(=O)NNc2ccccn2)cc1,n,n,n,n,n,n
CCn1c(CN2CCN(c3ccc(Cl)cc3)CC2)nc2ccccc21,10µM,n,n,u,u,8.9µM
CCN(c1ccc(OC)cc1)S(=O)(=O)c1ccc2[nH]c(=O)ccc2c1,x,x,x,n,n,x
Cc1cccc(CN2C(=O)[C@@H]3Cc4c([nH]c5ccccc45)C(C)(C)N3C2=O)c1,x,u,n,u,u,x

# Assay outcomes as filed in PubChem BioAssay.
